# Calls of active or inactive are those of the source.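 The calls were made as follows, unless noted: active = NADPH fluorescence slope more negative than the mean of all samples by about 3 SD, 99.7% confidence; inactive = the rest.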
# Experiments:
# [1] = inhibitors of TNFa-induced NFkB p65 translocation, primary screen, imaging, HUVEC, MLSMR starter and 10KST1 sets (AID 438;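 active = inhibition above 20% together with a positive visual image hit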;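 also: compound added about 3h40 before a 20 min TNFalpha stimulation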;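 as to inhibition: signal is the nuclear over cytoplasmic p65 intensity ratio per well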); conditions: HUVEC TNFa-induced p65 nuclear translocation; cell count: measured here: nuclei count (cytotoxicity indicator), at 2.08 µM; inhibition: at 2 µM, stronger effect = higher value, 0% TNFa-plus-vehicle, 100% no-TNFa wells
# [2] = inhibitors of E-selectin induction by TNFa, primary screen, imaging, HUVEC, immunofluorescence, MLSMR starter and 10KST1 sets (AID 487;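 active = visually confirmed hit in the image check and inhibition above 20%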;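 as to inhibition: signal is fraction of cell area covered by stained E-selectin grains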;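 as to nuclei count: 100% = median nuclei count of all wells on the same plate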); conditions: HUVEC TNFalpha-induced E-selectin immunofluorescence imaging, at 2 µM; inhibition: stronger effect = higher value; nuclei count: measured here: cell number, toxicity
# [3] = DUSP6 inhibitors restoring Erk phosphorylation by chemical complementation, primary imaging in DUSP6-transfected HeLa (AID 609;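 active = compounds giving at least 50% inhibition in the cell-based MKP-3 phosphatase rescue imaging test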;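 as to inhibition: phospho-Erk level distribution per well compared with pooled transfected vehicle control wells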); conditions: HeLa MKP-3 transfected, phospho-Erk imaging KS statistic, at 10 µM, cells stimulated with TPA for 15 min
# [4] = target: Dual specificity protein phosphatase 6 (Homo sapiens) (UniProt Q16828); assay: as above; conditions: HeLa MKP-3 transfected, phospho-Erk imaging KS statistic; at 10 µM; stronger effect = higher value; cells stimulated with TPA for 15 min
# Chain of Dual specificity protein phosphatase 6 (Homo sapiens) (Q16828 whole entry, looked up): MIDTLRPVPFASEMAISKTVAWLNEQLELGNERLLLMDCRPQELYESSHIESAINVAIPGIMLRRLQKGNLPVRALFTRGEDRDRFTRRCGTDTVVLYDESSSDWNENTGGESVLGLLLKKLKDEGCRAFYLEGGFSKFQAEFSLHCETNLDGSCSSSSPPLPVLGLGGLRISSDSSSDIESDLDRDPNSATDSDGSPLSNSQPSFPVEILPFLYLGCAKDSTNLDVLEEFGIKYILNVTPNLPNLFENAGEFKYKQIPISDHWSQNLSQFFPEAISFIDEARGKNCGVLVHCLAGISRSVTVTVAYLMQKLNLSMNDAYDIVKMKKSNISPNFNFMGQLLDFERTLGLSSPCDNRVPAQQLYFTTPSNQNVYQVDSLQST
# [5] = target: Voltage-gated potassium channel subunit beta-2 (Rattus norvegicus) (UniProt P62483); assay: KvBeta enzyme negative modulators, primary screen, biochemical, NADPH fluorescence (AID 622;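 active = fluorescence slope higher than the sample average by over 3 SD, cut at about -0.22 in these data, passing the limit was not always enough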;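 also: slope of raw intensity against log time taken from 70 to 1610 s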); conditions: recombinant KvBeta, 4-cyanobenzaldehyde reduction, at 10 µM, stronger effect = higher value
# Chain of Voltage-gated potassium channel subunit beta-2 (Rattus norvegicus) (P62483 whole entry, looked up): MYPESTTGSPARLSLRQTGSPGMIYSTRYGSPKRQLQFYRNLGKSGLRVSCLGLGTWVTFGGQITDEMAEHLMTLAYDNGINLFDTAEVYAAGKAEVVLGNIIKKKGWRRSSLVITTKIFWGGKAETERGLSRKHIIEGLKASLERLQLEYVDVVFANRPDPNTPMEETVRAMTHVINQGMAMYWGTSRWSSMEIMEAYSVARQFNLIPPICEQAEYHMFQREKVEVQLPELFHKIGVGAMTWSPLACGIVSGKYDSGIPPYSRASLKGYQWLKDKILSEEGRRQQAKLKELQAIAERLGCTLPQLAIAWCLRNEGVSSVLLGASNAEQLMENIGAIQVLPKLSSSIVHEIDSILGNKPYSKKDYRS
# [6] = target: Voltage-gated potassium channel subunit beta-2 (Rattus norvegicus) (UniProt P62483); assay: KvBeta positive modulators, primary screen, biochemical, NADPH fluorescence (AID 623); conditions: Recombinant KvBeta, NADPH fluorescence decrease slope, 10 min; at 10 µM; stronger effect = lower value;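 also: fluorescence intensity change per second fitted from 20 to 320 s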
# [7] = target: Alpha-2C adrenergic receptor (Homo sapiens) (UniProt P18825); assay: modulators of alpha2C/GIRK thallium flux, primary screen, cell-based, HEK293 alpha2C/GIRK1/2 (AID 624;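 active = fluorescence slope after compound addition differing from the mean of all screened samples at 99.7% confidence, in either direction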;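 also: slope of fluorescence ratio to pre-addition baseline per second over 15 to 24 s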); conditions: thallium flux BTC fluorescence, at 10 µM, actives lie on both sides
# Chain of Alpha-2C adrenergic receptor (Homo sapiens) (P18825 whole entry, looked up): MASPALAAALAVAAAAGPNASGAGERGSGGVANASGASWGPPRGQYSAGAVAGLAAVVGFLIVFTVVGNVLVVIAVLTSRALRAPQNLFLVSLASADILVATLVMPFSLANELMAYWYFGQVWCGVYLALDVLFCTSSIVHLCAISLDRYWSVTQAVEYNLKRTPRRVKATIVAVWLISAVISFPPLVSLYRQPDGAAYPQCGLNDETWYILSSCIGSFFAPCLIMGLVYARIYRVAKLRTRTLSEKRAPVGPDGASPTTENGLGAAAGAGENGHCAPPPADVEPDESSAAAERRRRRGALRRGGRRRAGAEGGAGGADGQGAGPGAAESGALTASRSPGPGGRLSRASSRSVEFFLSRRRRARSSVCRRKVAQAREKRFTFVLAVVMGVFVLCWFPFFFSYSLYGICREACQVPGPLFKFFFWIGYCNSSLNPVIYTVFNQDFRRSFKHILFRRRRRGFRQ
# [8] = inhibitors of larval lipid processing in zebrafish, primary screen, whole organism, PED6 fluorescence, gall bladder and intestine (AID 686;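 active = a full or partial loss of lipid-probe fluorescence in the fish gall bladder, intestine or both, judged by eye; inactive = no fluorescence loss, or compound toxic to the fish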;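 also: larvae 5 to 7 days old with five fish per well; signal comes from phospholipase A2 cleavage of quenched PED6 carried via bile; overnight exposure to compound and PED6 before scoring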); conditions: Zebrafish larvae PED6 lipid processing, fluorescence scoring; screened at 20 µM (by protocol)
# [9] = inhibitors of Chlamydomonas gravitaxis, primary screen, whole organism, Chlamydomonas reinhardtii, WT vs cilia-less mutant, absorbance, 96-well (AID 463189;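 active = inhibition at or above 50% relative to wild type and mutant plate controls; inactive = inhibition below 50%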;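 also: 0% = wild type cc124 cells in DMSO and 100% = ciliumless bld1 mutant cells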); conditions: OD600 absorbance, 2 days, at 10 µM, stronger effect = higher value
# [10] = target: Muscarinic acetylcholine receptor M4 (Homo sapiens) (UniProt P08173); assay: compounds altering M4/GIRK thallium flux, either direction, primary screen, M4 allosteric agonist project, cell-based, HEK293 M4/GIRK, BTC-AM (AID 625;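 active = fluorescence slope after compound addition differing from the mean of all tested samples at 99.7% confidence, mostly higher but some lower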;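 also: thallium influx through GIRK channels coupled to M4 in HEK293 cells with BTC-AM dye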); conditions: at 10 µM, actives lie on both sides
# Chain of Muscarinic acetylcholine receptor M4 (Homo sapiens) (P08173 whole entry, looked up): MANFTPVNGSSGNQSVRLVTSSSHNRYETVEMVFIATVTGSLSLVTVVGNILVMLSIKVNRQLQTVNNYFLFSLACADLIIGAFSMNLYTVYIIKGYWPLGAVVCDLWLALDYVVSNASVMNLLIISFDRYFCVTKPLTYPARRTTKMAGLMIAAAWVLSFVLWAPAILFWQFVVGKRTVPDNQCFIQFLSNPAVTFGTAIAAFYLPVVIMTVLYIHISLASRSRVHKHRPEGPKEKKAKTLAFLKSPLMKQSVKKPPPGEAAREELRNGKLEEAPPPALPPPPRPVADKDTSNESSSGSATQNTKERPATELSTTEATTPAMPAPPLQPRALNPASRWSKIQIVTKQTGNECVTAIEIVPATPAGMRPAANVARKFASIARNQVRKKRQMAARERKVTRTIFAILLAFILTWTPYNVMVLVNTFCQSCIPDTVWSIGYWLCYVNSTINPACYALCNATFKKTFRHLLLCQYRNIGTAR
# [11] = measured here: cell density z-score
# [12] = measured here: nuclear c-Myc green intensity z-score
# [13] = measured here: nuclear pErk red intensity z-score, stronger effect = higher value
SMILES,cell count [1],inhibition [1],inhibition [2],nuclei count [2] [%],"z-score [3, 11]","z-score [3, 12]","z-score [3, 13]",inhibition [4],fluorescence slope [5],NADPH fluorescence slope [6],slope [7],outcome [8],inhibition [9],fluorescence slope [10]
CCCOc1ccc(CSC(CC(=O)O)C(=O)O)cc1 (stereo unspecified),542,1.4% (inactive),-21% (inactive),124,1.34,-1.26,-1.51,-3.5% (inactive),-0.332 (inactive),1.3e-05 (inactive),0.00503 (inactive),inactive,15.7% (inactive),–
C=CCN(C(=O)CCC(=O)O)C1CC(=O)N(c2ccc(OCCC)cc2)C1=O (stereo unspecified),454,-10.8% (inactive),-213% (inactive),223,0.015,-1.26,-0.0284,-2.29% (inactive),-0.384 (inactive),-2.5e-05 (inactive),0.00464 (inactive),inactive,6.01% (inactive),–
O=C(c1cccc(Cl)c1)N1CCN(C(=O)c2ccccc2F)CC1,359,-17.3% (inactive),-357% (inactive),113,-0.228,-0.0273,-2.04,1.75% (inactive),-0.466 (inactive),-1.8e-06 (inactive),0.00888 (inactive),inactive,-3.06% (inactive),–
CCCOc1ccc(Cc2nn[nH]n2)cc1,665,-9.9% (inactive),-18.7% (inactive),154,-1.6,0.733,2.09,-3.95% (inactive),-0.396 (inactive),-5.5e-05 (inactive),0.00599 (inactive),inactive,-6.39% (inactive),–
CC1(C)NC(=O)N(CC(O)COc2ccccc2C(=O)Nc2ccccc2)C1=O (stereo unspecified),418,-22.7% (inactive),-2.7% (inactive),93.5,-0.97,1.76,-1.28,14% (inactive),-0.495 (inactive),-0.000337 (inactive),0.00492 (inactive),inactive,18.8% (inactive),–
COc1cc(C2C(C(=O)c3ccc(C)o3)=C(O)C(=O)N2c2cc(C)on2)cc(OC)c1OC (stereo unspecified),531,-0.1% (inactive),-101% (inactive),125,1.95,0.514,-0.298,19.3% (inactive),-0.507 (inactive),-9.6e-06 (inactive),0.00526 (inactive),inactive,-18.1% (inactive),–
COc1ccc(OC)c(NC(=O)CSc2nnc(-c3ccco3)n2-c2ccc(C(=O)O)cc2)c1,494,-27.8% (inactive),-97.7% (inactive),158,0.414,-0.401,-0.476,11.9% (inactive),-0.505 (inactive),-3.4e-05 (inactive),0.00721 (inactive),inactive,2.3% (inactive),–
O=C(c1ccccc1F)N1CCC(N2CCCCCC2)CC1,332,-3.1% (inactive),-138% (inactive),95.6,0.261,-1.02,-0.289,15.1% (inactive),-0.493 (inactive),-1.4e-05 (inactive),0.00789 (inactive),inactive,50.6% (active),–
Cc1ccc(-c2ccccc2NC(=O)C2C3C=CC(C3)C2C(=O)O)o1 (stereo unspecified),553,-2.2% (inactive),-4.5% (inactive),154,0.45,-0.671,-0.083,14% (inactive),-0.352 (inactive),5.5e-06 (inactive),0.00466 (inactive),inactive,7.64% (inactive),–
COc1cc(-c2nn3c(C4CCCCC4)nnc3s2)cc(OC)c1OC,535,-28.6% (inactive),-115% (inactive),167,-1.15,0.143,1.4,-7.86% (inactive),-0.479 (inactive),-0.000183 (inactive),0.00564 (inactive),inactive,12.1% (inactive),–
CCOC(=O)c1c(SC)nc(SC)c2c1CCC2,648,-8.1% (inactive),-63.6% (inactive),182,0.267,0.0457,1.4,-5.62% (inactive),-0.394 (inactive),-4.6e-05 (inactive),0.00956 (inactive),inactive,-10% (inactive),–
Cn1nnnc1SCC(=O)NCC(=O)c1ccccc1,527,-4.5% (inactive),-74.2% (inactive),146,0.246,-1.91,0.111,-7.01% (inactive),-0.527 (inactive),-6.9e-05 (inactive),0.00467 (inactive),inactive,10.2% (inactive),–
COC(=O)c1[nH]c(C)c(/C(O)=C2\C(=O)C(=O)N(CCN3CCOCC3)C2c2cccnc2)c1C (stereo unspecified),605,-1.2% (inactive),-2.2% (inactive),163,-1.96,0.711,-3.8,-3.95% (inactive),-0.46 (inactive),-0.000197 (inactive),–,inactive,5.4% (inactive),0.00521 (inactive)
COC(=O)C(NC(C)=O)(Nc1nc2c(s1)CCCC2)C(F)(F)F (stereo unspecified),370,-7.5% (inactive),-63.7% (inactive),193,1.49,0.382,-1.06,5.42% (inactive),-0.414 (inactive),-0.000114 (inactive),–,inactive,-6.09% (inactive),0.00554 (inactive)
Cc1cc(NC(=O)CSc2nc(-c3cccnc3)ccc2C#N)no1,733,-10.3% (inactive),-53% (inactive),171,0.472,0.655,-0.248,4.25% (inactive),-0.414 (inactive),-4.1e-05 (inactive),–,inactive,44.8% (inactive),0.00502 (inactive)
COC(=O)C1=C(C)N=C2SC(C)C(=O)N2C1c1ccc(C(=O)OC)cc1 (stereo unspecified),746,-2.4% (inactive),-42.3% (inactive),164,0.938,-0.219,-3.03,9.61% (inactive),-0.448 (inactive),-4.8e-05 (inactive),–,inactive,1.12% (inactive),0.00486 (inactive)
O=C(O)c1c[nH]c2ccc(S(=O)(=O)N3CCOCC3)cc12,597,-4.4% (inactive),-208% (inactive),144,-0.324,-1.59,0.18,5.42% (inactive),-0.496 (inactive),-6.6e-05 (inactive),–,inactive,8.59% (inactive),0.00433 (inactive)
C=CC(O)Cc1c(C)n[nH]c1C (stereo unspecified),656,-7.1% (inactive),-59.4% (inactive),167,-1.01,-0.115,-0.502,-9.66% (inactive),-0.503 (inactive),-6.2e-05 (inactive),–,inactive,11.7% (inactive),0.00568 (inactive)
N#C/C(C(=O)NCc1ccccc1)=C1\SC(CCO)C(=O)N1c1ccccc1 (stereo unspecified),501,-3.4% (inactive),-97.3% (inactive),120,0.0433,1.04,-2.12,5.42% (inactive),-0.429 (inactive),-1.4e-05 (inactive),–,inactive,-13.8% (inactive),0.00513 (inactive)
CC1CN(C2CCN(C(=O)c3ccccc3)CC2)CC(C)O1 (stereo unspecified),391,-25.6% (inactive),–,174,1.48,-0.00638,-0.737,-0.159% (inactive),-0.395 (inactive),-3.8e-05 (inactive),0.00679 (inactive),inactive,4.48% (inactive),–
Cc1ccc(Cn2ncc3c(N4CCN(c5ccc(C)cc5)CC4)ncnc32)cc1,548,-0.1% (inactive),2.9% (inactive),164,0.777,0.779,1.42,17.8% (inactive),-0.39 (inactive),-5.3e-05 (inactive),–,inactive,-10.9% (inactive),0.00638 (inactive)
CCOC(=O)C1(c2nc(N)cs2)COC(=O)C1 (stereo unspecified),529,-7.1% (inactive),15.9% (inactive),110,1.01,1.47,-1.03,16% (inactive),-0.497 (inactive),-5e-05 (inactive),–,inactive,-13.2% (inactive),0.00548 (inactive)
Cn1c(N2CCOCC2)nc2c1c(=O)n(Cc1ccc(Cl)cc1)c(=O)n2C,644,12.1% (inactive),-31.1% (inactive),101,0.134,0.368,0.486,-2.09% (inactive),-0.446 (inactive),-3.4e-05 (inactive),–,inactive,-7.86% (inactive),0.00452 (inactive)
c1ccc(CSc2nnc(SCc3ccccn3)s2)nc1,352,-20.9% (inactive),–,173,1.06,-1.17,0.36,3.66% (inactive),-0.405 (inactive),-5.6e-05 (inactive),0.00665 (inactive),inactive,-2.59% (inactive),–
Cc1cc(/C(O)=C2\C(=O)C(=O)N(CCN(C)C)C2c2ccncc2)ccc1OCc1ccccc1 (stereo unspecified),664,-0.2% (inactive),9.6% (inactive),174,-0.686,0.247,-0.699,5.35% (inactive),-0.481 (inactive),-5.4e-05 (inactive),–,inactive,3.31% (inactive),0.00492 (inactive)
O=C1C=C(NCCNc2c(F)c(F)c(CO)c(F)c2F)CCC1,504,-12.3% (inactive),-87.2% (inactive),105,0.485,-0.53,-1.21,17.8% (inactive),-0.396 (inactive),-1.8e-05 (inactive),–,inactive,32.9% (inactive),0.00657 (inactive)

# — PubChem BioAssay
